# Reference: PubChem BioAssay (NCATS)
# Several values for one entry are separate records, joined by “and”; a condition that tells them apart may be missing. Equal entries are not always repeated. Values without a mark were called inactive. Results filed as inconclusive are left out. Entries that show only a call come without a potency. Activity calls are given as the source filed them. Unless noted, the call rests on the fitted dose curve; in most records, active means well fitted curve in the direction sought with a large enough effect; inconclusive means small, poorly fitted or top-dose-only effect, or another doubt; inactive means no such curve, though single readings can be large; an effect the other way counts as inactive or inconclusive. Starred links: 1 amine or outer side, 2 acyl side, 3 side chain; linkers in the order of their positions; H or OH if unused. Positions of bridges follow the written chain, without caps; N, C: chain ends. Non-standard residues stand in square brackets, D forms with d. Residues, ends and D or L forms follow the SMILES beside them. Chains are numbered I, II in the order given. Actinocin(9to1) = Cc1c2oc3c(C)ccc(C(=O)[*:1])c3nc-2c(C(=O)[*:2])c(N)c1=O; NMeV = CN[CH](C(=O)O)C(C)C; Sar = CNCC(=O)O
# Legend:
# [1] = P-glycoprotein substrates identified in KB-3-1 adenocarcinoma cell line, qHTS therapeutic library screen (AID 1346986); further: nearly all actives have a fitted effect of over 60% in size;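 further: potency means the concentration at half of the fitted maximal effect; potency is for cytotoxicity meaning loss of cell viability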
# In short: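 KB-3-1 parental cells and P-gp-overexpressing KB-8-5-11 (colchicine omitted during assay) plated at 500 cells/well, dosed in dose-response, incubated 72 h at 37 degree C. CellTiter-Glo luminescence read; KB-8-5-11 also tested with tariquidar.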
# [2] = qHTS of pediatric cancer cell lines to identify multiple opportunities for drug repurposing: Primary screen for DAOY cells (AID 1347090); further: nearly all actives have a fitted effect of over 55% in size; further: potency means the concentration at half of the fitted maximal effect; on activity change, negative = cytotoxic: series mostly up to about 46 µM
# In short: (§1)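 Eight- or eleven-point concentration series, 48 h treatment at 37 degrees C in growth media; readout CellTiter-Glo luminescence. Potency and efficacy were taken from the concentration-response curves.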
# [3] = qHTS of pediatric cancer cell lines to identify multiple opportunities for drug repurposing: Primary screen for SJ-GBM2 cells (AID 1347091); further: potency means the concentration at half of the fitted maximal effect
# In short: as §1
# [4] = P-glycoprotein substrates identified in KB-8-5-11 adenocarcinoma cell line, qHTS therapeutic library screen (AID 1346987); further: nearly all actives have a fitted effect of over 65% in size; further: potency means the concentration at half of the fitted maximal effect
# In short: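 KB-8-5-11: colchicine-selected sub-line of KB-3-1 over-expressing P-gp; assay medium lacked colchicine. 72 h drug exposure at 37 degree C, CellTiter-Glo.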
# [5] = Natriuretic polypeptide receptor (hNpr1) antagonism - Pilot counterscreen GloSensor control cell line (AID 1347045; calls by dose curve; further: series mostly up to about 38 µM)
# In short: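 HEK293 cells carrying the GloSensor cGMP sensor (GIP/pGS-40F) were loaded with 2% GloSensor reagent for 2 h, exposed to compounds for 30 min, and then stimulated with 50 uM sodium nitroprusside for 20 min at room temperature.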
# [6] = target: Atrial natriuretic peptide receptor 1 (Homo sapiens) (UniProt P16066); experiment: Natriuretic polypeptide receptor (hNpr1) antagonism - Pilot screen (AID 1347049; calls by dose curve;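 further: agonist-evoked cGMP luminescence read 20 min after hNppA addition; series mostly up to about 58 µM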)
# Chain of Atrial natriuretic peptide receptor 1 (Homo sapiens) (P16066 whole entry, looked up): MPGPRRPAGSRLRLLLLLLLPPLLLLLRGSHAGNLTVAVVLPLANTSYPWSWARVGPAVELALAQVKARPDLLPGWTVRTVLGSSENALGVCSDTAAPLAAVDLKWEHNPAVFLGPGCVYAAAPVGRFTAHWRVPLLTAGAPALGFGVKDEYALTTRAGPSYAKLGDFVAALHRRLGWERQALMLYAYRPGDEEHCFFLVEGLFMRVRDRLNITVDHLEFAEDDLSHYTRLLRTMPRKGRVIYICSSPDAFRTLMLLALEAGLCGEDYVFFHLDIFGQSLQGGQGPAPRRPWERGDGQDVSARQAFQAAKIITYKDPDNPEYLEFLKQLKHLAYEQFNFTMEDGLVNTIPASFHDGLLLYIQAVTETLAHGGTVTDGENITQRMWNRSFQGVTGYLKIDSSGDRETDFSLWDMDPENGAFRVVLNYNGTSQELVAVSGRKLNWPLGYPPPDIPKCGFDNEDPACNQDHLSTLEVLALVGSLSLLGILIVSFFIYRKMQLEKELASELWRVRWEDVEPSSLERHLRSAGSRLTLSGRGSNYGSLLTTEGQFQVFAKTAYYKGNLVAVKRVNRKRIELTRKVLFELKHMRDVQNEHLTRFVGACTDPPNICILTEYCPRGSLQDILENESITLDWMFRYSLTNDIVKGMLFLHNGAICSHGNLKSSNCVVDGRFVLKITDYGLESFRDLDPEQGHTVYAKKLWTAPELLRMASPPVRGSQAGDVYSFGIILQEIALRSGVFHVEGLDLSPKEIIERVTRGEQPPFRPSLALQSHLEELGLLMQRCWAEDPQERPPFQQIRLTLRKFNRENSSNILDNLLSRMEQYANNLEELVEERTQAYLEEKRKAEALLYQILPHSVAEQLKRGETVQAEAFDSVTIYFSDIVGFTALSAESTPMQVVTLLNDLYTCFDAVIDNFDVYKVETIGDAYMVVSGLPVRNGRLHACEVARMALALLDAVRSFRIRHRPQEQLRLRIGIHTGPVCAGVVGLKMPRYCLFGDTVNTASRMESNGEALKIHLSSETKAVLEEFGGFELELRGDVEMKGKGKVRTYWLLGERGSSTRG
# In short: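 HEK293 cells co-expressing hNpr1 and the GloSensor pGS-40F cGMP luciferase sensor were preloaded with 2% GloSensor reagent for 2 h. Compounds were added for 30 min at room temperature, then cells were stimulated with 0.1 nM hNppA for 20 min before luminescence readout.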
# [7] = target: Atrial natriuretic peptide receptor 2 (Homo sapiens) (UniProt P20594); experiment: Natriuretic polypeptide receptor (hNpr2) antagonism - Pilot subtype selectivity assay (AID 1347050; calls by dose curve)
# Chain of Atrial natriuretic peptide receptor 2 (Homo sapiens) (P20594 whole entry, looked up): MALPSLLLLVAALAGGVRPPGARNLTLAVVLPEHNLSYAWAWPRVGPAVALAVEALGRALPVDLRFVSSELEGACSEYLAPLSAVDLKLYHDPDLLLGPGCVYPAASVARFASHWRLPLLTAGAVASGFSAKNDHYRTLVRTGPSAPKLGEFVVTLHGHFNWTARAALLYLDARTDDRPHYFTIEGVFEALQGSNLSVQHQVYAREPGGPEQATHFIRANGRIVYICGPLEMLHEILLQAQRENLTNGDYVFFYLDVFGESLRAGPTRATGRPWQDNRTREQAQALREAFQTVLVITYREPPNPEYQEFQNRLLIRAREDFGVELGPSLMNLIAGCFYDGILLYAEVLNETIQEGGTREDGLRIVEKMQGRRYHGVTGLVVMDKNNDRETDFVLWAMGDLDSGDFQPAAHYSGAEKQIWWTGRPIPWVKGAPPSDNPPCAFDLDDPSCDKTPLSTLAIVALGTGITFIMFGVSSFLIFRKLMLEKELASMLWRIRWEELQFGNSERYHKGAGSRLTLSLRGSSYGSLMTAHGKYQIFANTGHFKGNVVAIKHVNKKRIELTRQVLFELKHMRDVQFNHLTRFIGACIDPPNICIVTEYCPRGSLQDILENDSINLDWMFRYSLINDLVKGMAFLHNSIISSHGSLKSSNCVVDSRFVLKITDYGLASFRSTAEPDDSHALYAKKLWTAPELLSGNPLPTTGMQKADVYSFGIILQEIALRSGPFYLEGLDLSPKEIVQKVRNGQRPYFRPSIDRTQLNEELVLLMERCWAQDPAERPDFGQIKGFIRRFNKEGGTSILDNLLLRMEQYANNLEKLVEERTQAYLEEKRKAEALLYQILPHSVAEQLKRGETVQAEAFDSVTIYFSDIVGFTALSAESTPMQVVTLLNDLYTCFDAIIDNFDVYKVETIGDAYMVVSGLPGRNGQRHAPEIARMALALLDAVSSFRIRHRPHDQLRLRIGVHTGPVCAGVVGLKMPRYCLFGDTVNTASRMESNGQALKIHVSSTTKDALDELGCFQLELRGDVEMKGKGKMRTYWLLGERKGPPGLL
# In short: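 cGMP-sensor HEK293/hNpr2 cells; 2% GloSensor reagent 2 h RT; compounds 30 min; baseline luminescence read; 1 nM hNppC agonist 20 min RT; final luminescence read by CCD camera. Antagonism = reduced post-agonist signal.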
# [8] = target: Parathyroid hormone/parathyroid hormone-related peptide receptor (Homo sapiens) (UniProt Q03431); experiment: qHTS for PTHR1 Agonists: Optimization Screen against the NCGC LOPAC library (AID 1347079);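 further: GloSensor cAMP luminescence in HEK-293 GP2 cells expressing human PTHR1 with IBMX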
# Chain of Parathyroid hormone/parathyroid hormone-related peptide receptor (Homo sapiens) (Q03431 whole entry, looked up): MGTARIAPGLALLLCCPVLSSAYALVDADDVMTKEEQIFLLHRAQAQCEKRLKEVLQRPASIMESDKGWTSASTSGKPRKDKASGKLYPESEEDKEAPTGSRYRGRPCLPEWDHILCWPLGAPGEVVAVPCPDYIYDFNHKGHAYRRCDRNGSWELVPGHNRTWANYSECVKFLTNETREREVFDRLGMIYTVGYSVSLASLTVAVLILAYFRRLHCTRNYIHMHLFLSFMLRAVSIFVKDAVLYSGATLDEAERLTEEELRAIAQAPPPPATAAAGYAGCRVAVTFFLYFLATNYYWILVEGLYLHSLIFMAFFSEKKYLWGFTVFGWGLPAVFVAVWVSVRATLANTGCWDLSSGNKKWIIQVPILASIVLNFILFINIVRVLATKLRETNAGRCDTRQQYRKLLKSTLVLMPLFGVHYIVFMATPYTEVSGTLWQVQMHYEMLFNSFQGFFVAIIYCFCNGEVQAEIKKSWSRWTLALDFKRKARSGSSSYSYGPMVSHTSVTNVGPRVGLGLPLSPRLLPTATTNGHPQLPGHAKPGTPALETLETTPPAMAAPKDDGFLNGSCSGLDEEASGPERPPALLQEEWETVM
# In short: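 Compounds were tested across a qHTS titration. PTHR1-expressing GP2 cells report cAMP rises via GloSensor luminescence after 1 hr compound exposure at 37C with IBMX present.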
# [9] = qHTS of pediatric cancer cell lines to identify multiple opportunities for drug repurposing: Primary screen for TC32 cells (AID 1347089); further: nearly all actives have a fitted effect of over 60% in size; further: potency means the concentration at half of the fitted maximal effect
# In short: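 qHTS, TC32, 48 h drug treatment, CellTiter-Glo luminescence as a proxy for metabolically active cells; primary top concentration 46 µM (MIPE 11-pt, NPC 8-pt); confirmatory 11-pt.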
# [10] = NS1 protein of Zika virus - qHTS assay to identify small molecule inhibitors in human HEK 293 cells (AID 1347053); further: nearly all actives have a fitted effect of over 55% in size; further: potency means the concentration at half of the fitted maximal effect
# In short: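 Inhibition of NS1 expression was scored in HEK 293 cells given compound 1 h ahead of MR766 virus (MOI = 0.5). Following 24 h at 37 C, two anti-NS1 antibodies generated a TR-FRET signal, scaled between uninfected and infected controls.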
smiles,measurement,setting,value
CS(=O)(=O)N1CCc2c(-c3cnc(N)nc3)nc(N3CCOCC3)nc21,Potency,[1],820 nM (active)
same,Potency,[2],469 nM (active)
same,Potency,[3],209 nM (active)
N#Cc1ccc(COC[C@H]2O[C@@H](n3c(NCc4ccc(Cl)c(Cl)c4)nc4c(N)ncnc43)[C@@H](O)[C@@H]2O)cc1,Potency,[4],inactive
COc1ccc2cc([S+]([O-])Cc3ncc(C)c(OC)c3C)nc2c1,Potency,[1],inactive
same,outcome,[5],inactive
same,outcome,[6],inactive
same,outcome,[7],inactive
same,outcome,[8],inactive
same,Potency,[9],inactive
same,Potency,[2],inactive
same,Potency,[3],inactive
C[C@@]12C[C@@]3(O)O[C@@H](O1)[C@]1(COC(=O)c4ccccc4)[C@@H]3C[C@@]12O[C@@H]1O[C@H](CO)[C@@H](O)[C@H](O)[C@@H]1O,Potency,[1],inactive
same,Potency,[4],inactive
same,Potency,[10],inactive
same,Potency,[9],inactive
same,Potency,[2],inactive
same,Potency,[3],inactive
C[C@](Cc1c[nH]c2ccccc12)(NC(=O)OC1C2CC3CC(C2)CC1C3)C(=O)NC[C@H](NC(=O)CCC(=O)O)c1ccccc1 (some centres undefined),Potency,[4],inactive
same,Potency,[10],inactive
same,Potency,[9],inactive
same,Potency,[2],inactive
OCCN1C[C@H](O)[C@@H](O)[C@H](O)[C@@H]1CO,Potency,[1],inactive
same,Potency,[4],inactive
same,Potency,[10],inactive
same,Potency,[9],inactive
same,Potency,[2],inactive
same,Potency,[3],inactive
O=c1[nH]c(=O)n([C@H]2C[C@@H](O)[C@@H](CO)O2)cc1F,Potency,[4],1.66 µM (active)
same,Potency,[10],833 nM (active)
same,Potency,[9],930 nM (active)
CC(=O)O[C@H]1C[C@@H]2CC[C@H]3[C@H]4C[C@H]([N+]5(C)CCCCC5)[C@@H](OC(C)=O)[C@@]4(C)CC[C@@H]3[C@@]2(C)C[C@H]1[N+]1(C)CCCCC1,Potency,[1],inactive
same,Potency,[4],inactive
same,Potency,[10],inactive
same,Potency,[9],inactive
same,Potency,[2],inactive
same,Potency,[3],inactive
C=CC(=O)Nc1cc(NC(=O)c2ccc(C)c(NC(=O)c3ccno3)c2)cc(C(F)(F)F)c1,Potency,[4],inactive
CCCCC(=O)O[C@]1(C(=O)CO)[C@@H](C)C[C@H]2[C@@H]3CCC4=CC(=O)C=C[C@]4(C)[C@@]3(F)[C@@H](O)C[C@@]21C,Potency,[4],inactive
same,Potency,[10],inactive
same,Potency,[9],inactive
same,Potency,[2],inactive
C[N+]1(C)[C@@H]2C[C@@H](OC(=O)C(O)(c3cccs3)c3cccs3)C[C@H]1[C@@H]1O[C@@H]12,Potency,[1],inactive
same,Potency,[4],inactive
same,Potency,[10],inactive
same,Potency,[9],inactive
same,Potency,[2],inactive
same,Potency,[3],inactive
CCNC(=O)Nc1ccc(-c2nc3c(c(N4CCOC[C@H]4C)n2)CCN(C2COC2)C3)cc1,Potency,[1],580 nM (active)
same,Potency,[4],1.84 µM (active)
same,Potency,[10],inactive
same,Potency,[9],3300 nM (active)
same,Potency,[3],743 nM (active)
"Cc1c2oc3c(C)ccc(C(=O)NC4C(=O)NC(C(C)C)C(=O)N5CCCC5C(=O)N(C)CC(=O)N(C)C(C(C)C)C(=O)OC4C)c3nc-2c(C(=O)NC2C(=O)NC(C(C)C)C(=O)N3CCCC3C(=O)N(C)CC(=O)N(C)C(C(C)C)C(=O)OC2C)c(N)c1=O (centres undefined) (I: TVP[Sar][NMeV] / II: TVP[Sar][NMeV]; ester I:1-I:C, II:1-II:C; linker I:N-II:N via Actinocin(9to1); configuration not given here)",Potency,[4],0.187 µM (active)
same,Potency,[10],7430 nM (active)
same,Potency,[9],523 nM (active)
O=C1c2c(O)cccc2[C@@H]([C@@H]2O[C@H](CO)[C@@H](O)[C@H](O)[C@H]2O)c2cc(CO)cc(O)c21,Potency,[1],inactive
same,Potency,[4],inactive
same,Potency,[10],inactive
same,Potency,[9],inactive
same,Potency,[2],inactive
same,Potency,[3],inactive
CCCNS(=O)(=O)Nc1ncnc(OCCOc2ncc(Br)cn2)c1-c1ccc(Br)cc1,Potency,[1],inactive
same,Potency,[4],inactive
same,Potency,[9],inactive
same,Potency,[2],inactive
same,Potency,[3],inactive
COc1cc(C)c(C=CC(C)=CC=CC(C)=CC(=O)O)c(C)c1C,Potency,[1],inactive
same,Potency,[4],inactive
same,Potency,[10],inactive
same,Potency,[9],inactive
same,Potency,[3],inactive
CCNC(=O)c1cc2c(-c3cc(OCCN4CCCC4)c(Cl)cc3Cl)nc(N)nc2s1,Potency,[4],5.26 µM (active)
same,Potency,[10],inactive
same,Potency,[9],3700 nM (active)
Cc1ncc(-c2ccnc(Nc3ccc(S(C)(=O)=O)cc3)n2)n1C(C)C,Potency,[4],7.43 µM (active) and 13 µM (active)
same,Potency,[10],4690 nM (active)
same,Potency,[9],13100 nM (active)
same,Potency,[2],4690 nM (active)
CCN1CCN(C(=O)N[C@H](C(=O)N[C@@H]2C(=O)N3C(C(=O)O)=C(CSc4nnnn4C)CS[C@@H]23)c2ccc(O)cc2)C(=O)C1=O,outcome,[4],inactive [at 9.29 µM]
same,Potency,[10],inactive
same,"activity change, negative = cytotoxic",[9],13.6% [at 9.17 µM]
same,"activity change, negative = cytotoxic",[2],8.24% [at 9.22 µM]
same,"activity change, negative = cytotoxic",[3],24.4% [at 9.22 µM]
CON=C(C(=O)N[C@@H]1C(=O)N2C(C(=O)O)=C(Cn3ccc(=N)n3CCO)CS[C@H]12)c1csc(N)n1,Potency,[4],inactive
same,Potency,[10],inactive
same,Potency,[9],inactive
same,Potency,[2],inactive
same,Potency,[3],inactive
